# ± gives the standard deviation of the averaged measurements. In all, about 4,100 sequences were measured (“relative kcat/Km (krel) vs genomic leader AAAGAU”: median about 1.7, highest 2% from about 6.5 on). Many of the other results were omitted from the sample, so the highest values are more common in it than they were.
# Biological target: T1, E. coli RNase P holoenzyme (M1 P RNA + rnpA protein) (UniProt P0A7Y8)
# T1 sequence: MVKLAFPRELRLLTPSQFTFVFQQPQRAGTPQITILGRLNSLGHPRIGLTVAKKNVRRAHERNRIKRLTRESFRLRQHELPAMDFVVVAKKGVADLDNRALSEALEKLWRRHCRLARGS
# Assay: relative kcat/Km (krel) vs genomic leader AAAGAU (relative (reference leader = 1)); higher = faster RNase P cleavage
# Description: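 HTS-Kin: a pool of ptRNA-Met (21C construct) with all 4096 combinations of 5' leader nucleotides N(-6) to N(-1) was processed in vitro by E. coli RNase P (P RNA + rnpA/C5 protein) under multiple-turnover conditions at 37 C, pH 8, 17.5 mM MgCl2. Residual substrate was Illumina-sequenced at several fractions reacted, and relative kcat/Km (krel) was computed by internal competition kinetics, calibrated to the genomic leader (AAAGAU = 1). The listed hexamer is the varied N(-6)..N(-1) leader (DNA letters), and it sits between a fixed 5' stem-loop flank (GCAUGCACGAAAGUGCGUGCUAUGAA) and the mature tRNA-Met starting GGCUACGUAGCUCAGUUGG. Two technical replicates are averaged.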
# [1] = fraction of substrate reacted: ~9-10% (9.79% repeat 1, 9.1% repeat 2)
# [2] = fraction of substrate reacted: ~13-16% (15.68% repeat 1, 13.17% repeat 2)
# [3] = fraction of substrate reacted: ~26-29% (28.66% repeat 1, 26.4% repeat 2)
Sequence,relative kcat/Km [1],relative kcat/Km [2],relative kcat/Km [3]
GTCCGC,3.94 ± 0.68,5.24 ± 1.4,8 ± 3.3
AGCTCA,2.57 ± 1.9,2.16 ± 0.53,3.13 ± 1.1
CCACTT,1.71 ± 0.26,0.873 ± 0.61,1.91 ± 0.31
CCCTTG,,,1.42 ± 0.67
GTCTGG,,0.567 ± 0.54,0.916 ± 0.067
ACAGCG,,,1.17 ± 0.16
CTCTTT,3.59 ± 0.8,4.98 ± 1.2,7.01 ± 3
AGTGTG,,,0.473 ± 0.33
CTTTAA,3.07 ± 1.6,3.8 ± 0.23,5.72 ± 2
GCTAGG,1.3 ± 0.58,,0.775 ± 0.23
ACATCT,2.62 ± 1.1,3.25 ± 0.78,4.12 ± 1.9
ATCCCC,2.42 ± 0.41,3.13 ± 0.35,4.59 ± 2.2
GACTAG,1.77 ± 1.4,2.58 ± 0.6,4.67 ± 1.3
CTACTC,2.13 ± 1.3,1.61 ± 0.43,2.14 ± 0.28
CACTGT,1.07 ± 0.037,0.947 ± 0.35,1.51 ± 1.1
GTTTAG,,1.86 ± 0.39,3.84 ± 1.2
AGCACG,,,1.13 ± 0.11
CACAGC,3.88 ± 1.2,4.31 ± 1.1,5.98 ± 2.7
CGCTGA,1.89 ± 0.05,2.02 ± 1,3.55 ± 0.89

Sequence,relative kcat/Km [1],relative kcat/Km [2],relative kcat/Km [3]
ATCAGC,2.87 ± 0.62,3.75 ± 1,5.41 ± 1.6
TACCAC,3.48 ± 1.4,4.03 ± 1.6,6.63 ± 2.9
ATTTAG,,2.526 ± 0.01,3.82 ± 0.68
GACGAG,,1.49 ± 0.19,3.3 ± 0.29
CGGACA,0.696 ± 0.1,0.739 ± 0.49,0.747 ± 0.23
CTCGGA,,,0.671 ± 0.41
TTTCTC,2.12 ± 0.99,2.29 ± 0.41,2.91 ± 0.93
AGTTTA,2.86 ± 0.36,3.18 ± 0.34,4.93 ± 2.3
GACAGC,3.44 ± 1,4.06 ± 0.54,5.59 ± 1.6
CTCCGT,,1.79 ± 1.2,2.01 ± 1.7
GACAGG,,,1.2 ± 0.042
CTCGCA,4.01 ± 1.4,4.94 ± 0.48,6.71 ± 2.1
TTTTAT,4.55 ± 1.4,5.6 ± 0.89,8.5 ± 3.9
TACTCT,3.83 ± 0.27,4.7 ± 0.86,7.13 ± 3.3
AACGCC,1.93 ± 0.48,3.24 ± 1.4,4.53 ± 1.3
CCCGAG,1.48 ± 0.82,0.888 ± 0.25,3.16 ± 0.072
TCCAAG,2.34 ± 1.2,1.77 ± 1.2,4.8 ± 1.6
CATCGT,,,1.54 ± 1.2
GGCCGC,1.55 ± 0.064,1.97 ± 0.17,3.73 ± 0.94

Sequence,relative kcat/Km [1],relative kcat/Km [2],relative kcat/Km [3]
TCCGCT,2.17 ± 0.033,2.55 ± 2,3.65 ± 1.5
GTCCAC,5.04 ± 1.9,6.06 ± 1.1,8.78 ± 3.9
GTCCCC,2.87 ± 2.5,4.17 ± 0.82,5.29 ± 1.4
ACTGTC,1.77 ± 1.3,0.935 ± 0.31,1.12 ± 0.25
TCTCAC,3.41 ± 1.3,4.45 ± 1.3,6.16 ± 2.3
AGTTAT,2.78 ± 0.19,4.36 ± 0.82,7 ± 3.2
TGTCGC,1.87 ± 0.089,2.92 ± 1.1,5.09 ± 2.2
GGGGCC,0.798 ± 0.048,0.576 ± 0.47,0.579 ± 0.14
CTCTAT,4.59 ± 0.51,6.38 ± 1.7,9.17 ± 4
ATGTAC,3.03 ± 0.37,3.81 ± 0.94,5.39 ± 2.7
CAGTAC,3.68 ± 1.6,4.92 ± 0.95,6.37 ± 2.2
CACTAG,2.94 ± 2.4,3.2 ± 0.63,5.04 ± 0.72
TCTCAT,3.52 ± 0.79,4.87 ± 1.2,6.39 ± 2.9
GGCTTA,1.58 ± 0.71,1.39 ± 0.29,1.79 ± 0.95
GAAGAA,2.23 ± 0.43,2.71 ± 0.3,2.76 ± 0.48
TAATGG,0.461 ± 0.18,,
TGCCAA,3.18 ± 1.1,2.55 ± 0.62,4.09 ± 1
GACATC,3.66 ± 0.77,3.95 ± 1.1,5.9 ± 2.2
